One assay addresses Vascular endothelial growth factor receptor 1 (Homo sapiens) (UniProt P17948). As to conditions: at 0.1 µM.
Vascular endothelial growth factor receptor 1 (Homo sapiens), sequence (P17948 whole entry): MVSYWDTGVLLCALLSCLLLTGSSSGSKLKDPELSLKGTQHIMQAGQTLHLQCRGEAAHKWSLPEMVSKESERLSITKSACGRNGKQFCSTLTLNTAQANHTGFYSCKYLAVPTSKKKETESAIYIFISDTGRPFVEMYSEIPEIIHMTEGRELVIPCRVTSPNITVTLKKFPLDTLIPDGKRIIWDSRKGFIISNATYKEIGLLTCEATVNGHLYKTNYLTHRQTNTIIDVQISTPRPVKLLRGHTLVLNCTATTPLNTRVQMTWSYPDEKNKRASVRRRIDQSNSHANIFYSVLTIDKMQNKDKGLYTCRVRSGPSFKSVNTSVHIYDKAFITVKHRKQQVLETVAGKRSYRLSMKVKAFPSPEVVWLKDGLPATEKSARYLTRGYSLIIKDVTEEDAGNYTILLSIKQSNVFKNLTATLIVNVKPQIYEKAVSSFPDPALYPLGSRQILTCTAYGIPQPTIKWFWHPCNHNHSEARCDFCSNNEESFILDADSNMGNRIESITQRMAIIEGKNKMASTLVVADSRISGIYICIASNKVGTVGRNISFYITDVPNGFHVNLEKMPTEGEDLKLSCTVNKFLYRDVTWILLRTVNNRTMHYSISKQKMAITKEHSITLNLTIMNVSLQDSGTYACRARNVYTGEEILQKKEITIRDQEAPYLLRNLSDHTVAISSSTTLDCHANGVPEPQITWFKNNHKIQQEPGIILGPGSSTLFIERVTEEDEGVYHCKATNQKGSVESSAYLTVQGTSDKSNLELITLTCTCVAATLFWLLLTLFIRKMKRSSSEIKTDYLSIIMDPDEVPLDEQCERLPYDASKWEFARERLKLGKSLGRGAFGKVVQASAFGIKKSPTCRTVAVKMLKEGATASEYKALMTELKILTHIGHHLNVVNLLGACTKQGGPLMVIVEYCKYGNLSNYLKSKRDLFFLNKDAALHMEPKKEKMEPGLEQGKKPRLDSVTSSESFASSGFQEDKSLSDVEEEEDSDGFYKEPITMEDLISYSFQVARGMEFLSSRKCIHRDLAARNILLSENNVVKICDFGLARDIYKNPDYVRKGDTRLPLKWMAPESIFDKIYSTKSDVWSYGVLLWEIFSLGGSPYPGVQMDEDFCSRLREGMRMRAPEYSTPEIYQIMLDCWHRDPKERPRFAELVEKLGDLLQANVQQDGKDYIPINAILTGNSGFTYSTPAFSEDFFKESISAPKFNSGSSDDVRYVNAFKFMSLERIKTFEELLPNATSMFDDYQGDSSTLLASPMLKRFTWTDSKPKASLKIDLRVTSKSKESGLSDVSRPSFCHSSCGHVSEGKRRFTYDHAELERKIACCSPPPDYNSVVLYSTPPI
With `CCn1c(-c2nonc2N)nc2ccncc21`, the inhibition came out at 0.15%. On the same count and under the same terms, under `Fc1cccc(COc2ccc(Nc3ncnc4sc(-c5cccs5)cc34)cc2Cl)c1` stands -0.58%.

In the case of `Cc1ccc(NC(=O)c2ccnc(N3CCCC3)c2)cc1-c1ccc(C(=O)NCC2CC2)cc1`, the inhibition was -0.77%.

For a further assay the target is unchanged. As to conditions: at 1 µM.
Consider `CS(=O)(=O)CCN(CC#N)Cc1ccc(-c2ccc3ncnc(Nc4ccc(OCc5cccc(F)c5)c(Cl)c4)c3c2)o1`, for which the inhibition was determined as 6.33%.

For the compound `CC(=O)Nc1cccc(C#Cc2cncnc2Nc2ccc(OCc3cccc(F)c3)c(Cl)c2)n1`, the inhibition was -0.69%. The same measure, in the same setting: as for `COc1ccccc1Nc1ncc(-c2ccccc2)o1`, the figure is 16.4%; as for `NS(=O)(=O)c1cccc(-c2ccc3c(NC(=O)C4CC4)n[nH]c3c2)c1`, -0.85%. Still for that read-out and setting: under `Cc1nnc(-c2ccc(C)c(-c3ccc(C(=O)Nc4cccc(C#N)c4)cc3)c2)o1` stands 1.58%.

Turning to `COc1ccc(-c2nn3ncccc3c2-c2ccnc(Nc3ccc(Cl)c(C(F)(F)F)c3)n2)cc1`, the inhibition worked out at 1.63%. Same read-out and setting: under `O=C1NC(=O)C(c2ccc(Cl)cc2)=C1Nc1ccc(Cl)c(C(=O)O)c1` stands 2.99%; under `COC(=O)Nc1nc2cc(Oc3cccc(NC(=O)Nc4cc(C(F)(F)F)ccc4F)c3)ccc2[nH]1`, 25.7%; under `O=C1NC(=O)C(c2cccc(Cl)c2)=C1Nc1ccc(O)c(Cl)c1`, 1.36%.

Consider `CCCN1CCC=C(c2ccc(Nc3nc(Nc4ccccc4C(N)=O)c4cc[nH]c4n3)c(C)c2)C1`, for which the inhibition was determined as 5.76%. Same read-out and setting: under `Nc1nc(-c2ccc3c(c2)C(=Cc2cc(Br)c(O)c(Br)c2)C(=O)N3)cs1` stands 0.2%; under `O=C1NC(=O)C(c2ccccc2Cl)=C1Nc1cccc(O)c1`, 0.77%. Still for that read-out and setting: under `CCc1cccc(NC(=O)Nc2ccc(Oc3ccc4nc(NC(=O)OC)[nH]c4c3)cc2)c1` stands 43.8%; under `CC1=C(C(=O)Nc2ccc3[nH]ncc3c2)C(c2ccc3ccccc3c2)CC(=O)N1` (stereo unspecified), 4.08%.

As to `CS(=O)(=O)Nc1ccc(N/C=C2\C(=O)Nc3ccccc32)cc1`, the inhibition turned out to be 20.8%. Still for that read-out and setting: under `COc1cc2c(cc1Nc1nc(N3CCc4ccccc43)c3cc[nH]c3n1)N(C(=O)CN(C)C)CC2` stands 2.02%; under `CCN1CCC(CC(=O)Nc2n[nH]c3nc(-c4cccs4)c(Br)cc23)CC1`, 3.83%; under `NCc1ccc(-c2nc(-c3ccc(Cl)c(O)c3)c(-c3ccncc3)[nH]2)cc1`, 70.6%. As to `COC(=O)Nc1nc2cc(Oc3ccc(NC(=O)Nc4cccc(C(=O)O)c4)cc3)ccc2[nH]1`, the inhibition came out at 8.22%. On the same count and under the same terms, under `O=C(Nc1n[nH]c2nc(-c3ccco3)c(Br)cc12)C1CC1` stands 4.22%; under `CCn1c(-c2nonc2N)nc2cnc(Oc3cccc(NC(=O)c4ccc(OCCN5CCOCC5)cc4)c3)cc21`, 2.14%. The same measure, in the same setting: under `COc1cccc(-n2ncc3c(N/N=C/c4cccc(F)c4)ncnc32)c1` stands 3.31%; under `Nc1ncnc2occ(-c3ccc(NC(=O)Nc4cccc(C(F)(F)F)c4)cc3)c12`, 91%; under `CCn1c(-c2nonc2N)nc2cncc(C(=O)N3CC[C@H](N)C3)c21`, 4.67%. In the case of `COc1cc2ncn(-c3cc(O[C@@H](C)c4ccccc4Cl)c(C(N)=O)s3)c2cc1OC`, the inhibition worked out at 13.3%. Still for that read-out and setting: as for `CCCN1CCC(Oc2cc(Nc3nc(Nc4cccc(F)c4C(N)=O)c4cc[nH]c4n3)c(OC)cc2Cl)CC1`, the figure is 2.7%; as for `[O-][S+]1CCN(Cc2ccc(-c3ccc4ncnc(Nc5ccc(OCc6ccccc6)c(F)c5)c4c3)o2)CC1`, -1.13%. Take `Cc1ccc(C(=O)NC2CCCCC2)cc1-c1ccc(C(=O)NCC2CC2)cc1`: the inhibition is 2.09%. On the same count and under the same terms, under `CNC(=O)c1cncc(/C=C/c2c(Cl)cccc2Cl)c1` stands 4.61%; under `CN(C)c1cc2c(Nc3ccc4nc(Cc5ccccc5)[nH]c4c3)ncnc2cn1`, 11.2%. On to `CCn1c(-c2nonc2N)nc2ccncc21`, for which the inhibition is -0.38%. For `Fc1cccc(COc2ccc(Nc3ncnc4sc(-c5cccs5)cc34)cc2Cl)c1`, the inhibition was found to be 3.56%. The same measure, in the same setting: under `Cc1ccc(NC(=O)c2ccnc(N3CCCC3)c2)cc1-c1ccc(C(=O)NCC2CC2)cc1` stands 0.49%.

For the origin of these results see ChEMBL document CHEMBL1961873, “Compounds: GSK PKIS; Assays: Nanosyn kinase panel” (2012).
